Measurements reported in PubChem BioAssay.
Values joined by “and” are separate entries in the source; they are usually repeats but may differ in a detail not shown here. Identical values can stand only once. Active and inactive are the calls of the source.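 The calls were made as follows, unless noted: active = normalized viability below 100% at a tested concentration; inactive = the rest.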

What was measured:
[1] = compounds altering circadian rhythm period length – cell-based, LOPAC library, luminescence reporter (AID 2774; call rule not given here;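 also: values are relative to mean of DMSO wells on each plate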); settings: circadian reporter cells, at 7 µM, actives lie on both sides
[2] = P. berghei load reduction in hepatocytes – cell-based, HepG2, luciferase luminescence, HepG2 viability, primary screen (AID 624349; in the data active = parasite load remaining mostly below about 12%, no sharp cut-off; inactive = mostly above about 10%;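 also: 100% = mean of DMSO negative control wells on the same plate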); settings: P. berghei liver stage in HepG2, luciferase luminescence, concentration not given here; parasite load remaining: stronger effect = lower value; viability: measured here: HepG2 viability without parasites
[3] = Wnt pathway potentiators raising nuclear beta-catenin – imaging, WNT3A-conditioned medium, mouse C2C12, NPC library, primary screen (AID 1117326; in the data active = nuclear beta-catenin stimulation mostly above about 4.2%, no sharp cut-off; inactive = mostly below about 10%); settings: stronger effect = higher value
[4] = stimulators of insulin release from INS-1E, primary screen, cell-based, 5 mM glucose, NPC library (AID 1117329;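 active = compound raises insulin release from rat beta cells at 5 mM glucose, no numeric limit stated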); settings: rat INS-1E insulin secretion, at 10 µM, stronger effect = higher value
[5] = growth inhibition of GSK3B-pretreated HCT116 cells – cell-based, CellTiter-Glo, 0.2 to 20 µM (AID 1117336;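 active = compounds lowering colon cancer cell viability after pretreatment blocking the GSK3B kinase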); settings: HCT116 viability after GSK3B inhibitor, at 20 µM, stronger effect = higher value
[6] = inhibition of endothelial tube formation, primary screen, imaging, VEGF stimulated, CD31 staining, tube area, NPC library (AID 1117340;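 active = compound that reduces growth-factor-driven endothelial tube area in a mixed cell culture, no cutoff stated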); settings: VEGF-stimulated ADSC/ECFC co-culture, at 10 µM, stronger effect = higher value
[7] = GLP1 release stimulators, primary, NCI-H716, NPC library (AID 1117341;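 active = compound raises GLP1 secretion from the human gut endocrine cells, with no numeric limit stated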); settings: NCI-H716 cells, at 10 µM, stronger effect = higher value
[8] = HCT116 colon cancer cell growth inhibition, primary screen, CellTiter-Glo luminescence, NPC library (AID 1117342;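 active = compounds that lower survival of HCT116 colon cancer cells in the luminescence readout, no numeric limit stated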); settings: at 20 µM (top of the series)
[9] = reduced SW480 viability measured with CellTiter-Glo, NPC library, primary (AID 1117343;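 active = compounds that lower viability of the colon cancer cells in the luminescence readout, with no numeric limit stated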); settings: CellTiter-Glo luminescence; at 20 µM (top of the series)
[10] = NPC library primary testing for decreased DLD-1 cell viability via CellTiter-Glo (AID 1117346;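 active = compounds that lower survival of DLD-1 colon cancer cells in the luminescence readout, no cutoff given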); settings: DLD-1 viability, CellTiter-Glo luminescence; at 20 µM (top of the series)
[11] = viability loss with induced miR-34 in A549 – imaging, A549 dox-inducible miR-34, nuclei and caspase counts, primary screen (AID 1347080;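 active = compounds whose cell count with miR-34 switched on is under 0.7 times the count with it off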); settings: A549 miR-34 inducible, Hoechst nuclei count, 48 h
[12] = MELAS cybrid and Rieske KO viability enhancers – cell-based, MELAS cybrids, Rieske KO mouse fibroblasts, CellTiter-Glo, primary screen (AID 1508586;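 active = mean z-score across replicates of 1.96 or higher in either the MELAS or the Rieske mutant cell line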;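 also: z relative to plate mean and SD of compound and empty wells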); settings: low glucose
[13] = target: NAD(+) hydrolase SARM1 (Homo sapiens) (UniProt Q6SZW1); test: blocking NAD cleavage by SARM1 SAM-TIR – cell lysate, NAD-Glo luminescence (AID 1508614;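 active = compound whose remaining NAD level is above about 45 nM, limit read from the data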;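 also: higher remaining NAD means stronger inhibition of SARM1 NADase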); settings: SAM-TIR HEK293T lysate NADase, at 1 µM, stronger effect = higher value
[14] = galactose survival enhancers in mitochondrial complex I cybrids – cell-based, galactose medium, ATP luminescence, primary screen (AID 1645843;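 active = z-score of at least 1.8 in each of two replicates, scored against plate mean and spread of sample wells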;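 also: positive z means more ATP and so rescue of galactose-driven cybrid death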); settings: complex I mutant cybrid cells, 72 h, stronger effect = higher value
[15] = compounds altering viability of human ES cells (AID 493140; call rule not given here;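 also: cells exposed to compounds for four days before counting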); settings: human embryonic stem cell survival screen; stronger effect = higher value
[16] = EMT-state selective cytotoxicity in co-culture – imaging, PC-3E GFP, TEM4-18 mCherry, primary screen (AID 1345086;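 active = compounds killing one labelled cell type while sparing the other, by normalised counts and ratio limits, not self-fluorescent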;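 also: cells exposed to compound for 72 h before imaging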;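 as to red/green cell ratio (normalised): normalised mesenchymal count divided by normalised epithelial count so high means epithelial killing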); settings: PC-3E GFP / TEM4-18 mCherry co-culture, imaging cell counts, at 1 µM
[17] = system: Hepatitis C virus NS3 helicase; test: blockers of NS3h binding to ssDNA – biochemical, fluorescence polarization, LOPAC1280 library, primary screen (AID 687035; in the data active = inhibition above about 37%); settings: Purified HCV NS3 helicase, Cy5-dT15 ssDNA binding fluorescence polarization; stronger effect = higher value; concentration not given here
[18] = drug combination growth inhibition, ovarian cancer – cell-based, oncology-focused library, rucaparib conditional, profiling panel (AID 1508598); settings: patient-derived ovarian cancer cells, CellTiter-Glo viability, 144 h, stronger effect = lower value
[19] = measured here: relative caspase fold change +Dox/-Dox
[20] = measured here: total cells with miR-34 induction, stronger effect = lower value
[21] = measured here: total cells without miR-34 induction
[22] = MELAS cybrid survival, CellTiter-Glo 48 h, stronger effect = higher value
[23] = Rieske KO mouse fibroblast survival, CellTiter-Glo 72 h

Sequence of NAD(+) hydrolase SARM1 (Homo sapiens) (Q6SZW1 whole entry, looked up): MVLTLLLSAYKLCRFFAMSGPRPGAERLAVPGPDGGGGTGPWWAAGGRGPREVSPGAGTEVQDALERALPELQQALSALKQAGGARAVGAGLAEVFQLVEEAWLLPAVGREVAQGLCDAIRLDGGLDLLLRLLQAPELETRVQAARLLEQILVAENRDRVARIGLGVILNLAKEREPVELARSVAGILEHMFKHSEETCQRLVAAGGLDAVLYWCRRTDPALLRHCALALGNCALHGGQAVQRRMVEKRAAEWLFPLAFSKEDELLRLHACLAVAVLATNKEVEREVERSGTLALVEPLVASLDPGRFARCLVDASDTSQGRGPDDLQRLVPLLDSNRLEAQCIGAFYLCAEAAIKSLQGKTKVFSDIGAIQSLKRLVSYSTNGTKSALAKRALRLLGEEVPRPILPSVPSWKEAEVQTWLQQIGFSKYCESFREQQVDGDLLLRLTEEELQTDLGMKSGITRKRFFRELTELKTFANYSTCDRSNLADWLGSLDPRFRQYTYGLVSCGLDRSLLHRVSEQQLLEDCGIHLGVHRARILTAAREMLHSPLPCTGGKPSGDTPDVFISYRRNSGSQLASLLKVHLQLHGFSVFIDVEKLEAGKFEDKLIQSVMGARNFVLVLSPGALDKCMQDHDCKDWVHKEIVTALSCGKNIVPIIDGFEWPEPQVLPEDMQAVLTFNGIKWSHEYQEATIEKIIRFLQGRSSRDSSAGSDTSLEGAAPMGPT

C[C@]12CC[C@H](O)CC1=CC[C@@H]1[C@@H]2CC[C@]2(C)C(=O)CC[C@@H]12
period change [1]: -0.175 h (inactive) | parasite load remaining [2]: 67.8% (inactive) and 14.9% (inactive) | viability [2]: 72.6% and 126% | nuclear beta-catenin stimulation ([3]; at 10 µM): 3.7% (inactive) | nuclear beta-catenin stimulation ([3]; stimulation, at 2 µM): 1.2% | insulin secretion stimulation [4]: -3% (inactive) | viability decrease [5]: 3.8% (inactive) | tube area decrease [6]: 8% (inactive) | GLP1 secretion stimulation [7]: 1.9% (inactive) | inhibition of viability [8]: -21.8% (inactive) | viability decrease (inhibition) [9]: 113% (active) | viability decrease (inhibition) [10]: 8.95% (inactive) | fold change ([11]; stronger effect = lower value): 0.917 (inactive) | fold change [11, 19]: 1.38 | cell count [11, 20]: 8820 | cell count [11, 21]: 9620 | z-score [12, 22]: 0.542 (inactive) | z-score [12, 23]: -0.656 | remaining NAD [13]: 10 nM (inactive) | z-score [14]: -0.16 (inactive)

CC(C)c1c(CN(C)C(C)Cc2ccccc2)n(C)n(-c2ccccc2)c1=O (stereo unspecified)
survival [15]: 1.08 (inactive) | parasite load remaining [2]: 76.8% (inactive) | viability [2]: 87.3% | nuclear beta-catenin stimulation ([3]; at 10 µM): 1.5% (inactive) | nuclear beta-catenin stimulation ([3]; stimulation, at 2 µM): 5.4% | insulin secretion stimulation [4]: 0% (inactive) | viability decrease [5]: -83% (inactive) | tube area decrease [6]: 9.4% (inactive) | GLP1 secretion stimulation [7]: 3.9% (inactive) | inhibition of viability [8]: 50.3% (active) | viability decrease (inhibition) [9]: 103% (active) | viability decrease (inhibition) [10]: 73.2% (active) | red/green cell ratio (normalised) ([16]; actives lie on both sides): 1.06 (inactive) | normalised cell number ([16]; measured here: epithelial PC-3E GFP cell survival): 0.93 | normalised cell number ([16]; measured here: mesenchymal TEM4-18 mCherry cell survival): 0.98 | fold change ([11]; stronger effect = lower value): 0.889 (inactive) | fold change [11, 19]: 1.06 | cell count [11, 20]: 8350 | cell count [11, 21]: 9380 | z-score [12, 22]: -1.05 (inactive) | z-score [12, 23]: 0.158 | remaining NAD [13]: 10 nM (inactive)

Cn1c(CCCC(=O)O)nc2cc(N(CCCl)CCCl)ccc21
inhibition [17]: -4% (inactive) | nuclear beta-catenin stimulation ([3]; at 10 µM): 3% (inactive) | nuclear beta-catenin stimulation ([3]; stimulation, at 2 µM): 0.9% | insulin secretion stimulation [4]: 0.9% (inactive) | viability decrease [5]: -12.4% (inactive) | tube area decrease [6]: 44.6% (active) | GLP1 secretion stimulation [7]: -0.7% (inactive) | inhibition of viability [8]: 6.5% (inactive) | viability decrease (inhibition) [9]: 18.4% (inactive) | viability decrease (inhibition) [10]: -5.7% (inactive) | fold change ([11]; stronger effect = lower value): 1.1 (inactive) and 0.89 (inactive) | fold change [11, 19]: 0.645 and 1.16 | cell count [11, 20]: 8630 and 6450 | cell count [11, 21]: 7880 and 7250 | z-score [12, 22]: -0.517 (inactive) | z-score [12, 23]: -0.135 | viability ([18]; at 0.000305 µM, OCI-C5x cells, with rucaparib 10 µM, 100% = cells with rucaparib alone): 103% (inactive) | viability ([18]; at 0.000305 µM, OCI-C5x cells, without rucaparib): 107% (inactive) | viability ([18]; at 0.000305 µM, OCI-P5x cells, with rucaparib 20 µM, 100% = cells with rucaparib alone): 107% (inactive) | viability ([18]; at 0.000305 µM, OCI-P5x cells, without rucaparib): 101% (inactive) | viability ([18]; at 0.00122 µM, OCI-C5x cells, with rucaparib 10 µM, 100% = cells with rucaparib alone): 97.3% (active) | viability ([18]; at 0.00122 µM, OCI-C5x cells, without rucaparib): 99.1% (active) | viability ([18]; at 0.00122 µM, OCI-P5x cells, with rucaparib 20 µM, 100% = cells with rucaparib alone): 99.9% (active) | viability ([18]; at 0.00122 µM, OCI-P5x cells, without rucaparib): 102% (inactive) | viability ([18]; at 0.00488 µM, OCI-C5x cells, with rucaparib 10 µM, 100% = cells with rucaparib alone): 104% (inactive) | viability ([18]; at 0.00488 µM, OCI-C5x cells, without rucaparib): 104% (inactive) | viability ([18]; at 0.00488 µM, OCI-P5x cells, with rucaparib 20 µM, 100% = cells with rucaparib alone): 103% (inactive) | viability ([18]; at 0.00488 µM, OCI-P5x cells, without rucaparib): 109% (inactive) | viability ([18]; at 0.0195 µM, OCI-C5x cells, with rucaparib 10 µM, 100% = cells with rucaparib alone): 105% (inactive) | viability ([18]; at 0.0195 µM, OCI-C5x cells, without rucaparib): 99.7% (active) | viability ([18]; at 0.0195 µM, OCI-P5x cells, with rucaparib 20 µM, 100% = cells with rucaparib alone): 93.4% (active) | viability ([18]; at 0.0195 µM, OCI-P5x cells, without rucaparib): 100% (inactive) | viability ([18]; at 0.0781 µM, OCI-C5x cells, with rucaparib 10 µM, 100% = cells with rucaparib alone): 109% (inactive) | viability ([18]; at 0.0781 µM, OCI-C5x cells, without rucaparib): 97.6% (active) | viability ([18]; at 0.0781 µM, OCI-P5x cells, with rucaparib 20 µM, 100% = cells with rucaparib alone): 92.7% (active) | viability ([18]; at 0.0781 µM, OCI-P5x cells, without rucaparib): 96.4% (active) | viability ([18]; at 0.313 µM, OCI-C5x cells, with rucaparib 10 µM, 100% = cells with rucaparib alone): 104% (inactive) | viability ([18]; at 0.313 µM, OCI-C5x cells, without rucaparib): 101% (inactive) | viability ([18]; at 0.313 µM, OCI-P5x cells, with rucaparib 20 µM, 100% = cells with rucaparib alone): 95% (active) | viability ([18]; at 0.313 µM, OCI-P5x cells, without rucaparib): 74.7% (active) | viability ([18]; at 1.25 µM, OCI-C5x cells, with rucaparib 10 µM, 100% = cells with rucaparib alone): 124% (inactive) | viability ([18]; at 1.25 µM, OCI-C5x cells, without rucaparib): 97.4% (active) | viability ([18]; at 1.25 µM, OCI-P5x cells, with rucaparib 20 µM, 100% = cells with rucaparib alone): 92.4% (active) | viability ([18]; at 1.25 µM, OCI-P5x cells, without rucaparib): 79.4% (active) | viability ([18]; at 5 µM, OCI-C5x cells, with rucaparib 10 µM, 100% = cells with rucaparib alone): 106% (inactive) | viability ([18]; at 5 µM, OCI-C5x cells, without rucaparib): 93% (active) | viability ([18]; at 5 µM, OCI-P5x cells, with rucaparib 20 µM, 100% = cells with rucaparib alone): 80.1% (active) | viability ([18]; at 5 µM, OCI-P5x cells, without rucaparib): 84.8% (active) | z-score [14]: 0.31 (inactive)
